Fam108B inh = blocks mouse Fam108B hydrolase in RBBP9 counter-screen; recombinant Fam108B, FP-Rh probe fluorescence polarization; inhibition, % at 9.51 µM; 0.33% of 300,000 active;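 active = inhibition above the screen mean inhibition plus 3 SD, computed separately per campaign, cut at about 18% in these data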;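 note: inhibitors lower polarization as less probe binds the enzyme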
pPAFAH inh = inhibitors of human plasma PAF acetylhydrolase (pPAFAH) | Q13093 | recombinant pPAFAH, FP-rhodamine probe fluorescence polarization | inhibition, % at 3.39 µM | 1.5% of 330,000 active | AID 463082;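 active = inhibition above the mean inhibition across the screen plus 3 SD, cut at about 25% in these data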;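 note: inhibitors block binding of the rhodamine activity-based probe so polarization drops; 0% = enzyme with DMSO and 100% = wells lacking pPAFAH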
PME-1 inh = PME-1 (human) inhibition | recombinant PME-1, FP-Rh probe fluorescence polarization | AID 2130 | Q9Y570 | inhibition, % at 5.9 µM | 0.53% of 320,000 active;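 active = inhibition above the campaign mean of all compounds plus 3 SD, cut at about 26% in these data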;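 note: competitive labeling of PME-1 active site by serine hydrolase directed probe; 0% = PME-1 with DMSO and 100% = wells lacking PME-1 enzyme; inhibitors block probe labeling so polarization falls and inhibition rises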
Target sequence (Q9Y570 whole entry, looked up): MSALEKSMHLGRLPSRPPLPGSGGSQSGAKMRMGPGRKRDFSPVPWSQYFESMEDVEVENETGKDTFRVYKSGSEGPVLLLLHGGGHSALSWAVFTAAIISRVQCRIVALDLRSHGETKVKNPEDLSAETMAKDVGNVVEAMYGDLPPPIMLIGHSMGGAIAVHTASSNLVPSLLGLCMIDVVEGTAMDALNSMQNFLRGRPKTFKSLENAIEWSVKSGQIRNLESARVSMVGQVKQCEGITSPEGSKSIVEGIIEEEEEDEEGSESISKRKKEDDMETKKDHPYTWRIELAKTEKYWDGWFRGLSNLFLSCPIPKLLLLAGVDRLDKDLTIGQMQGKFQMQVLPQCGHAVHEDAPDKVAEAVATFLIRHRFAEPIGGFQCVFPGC
PAFAH1B3 inh = inhibitors of human PAFAH1B3 | inhibition, % at 3.39 µM | Q15102 | AID 492972 | recombinant PAFAH1B3, FP-rhodamine probe, fluorescence polarization | 0.28% of 340,000 active;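 active = inhibition above the screen-wide average of all tested compounds plus 3 SD, cut at about 25% in these data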;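 note: 0% = enzyme with DMSO only and 100% = wells lacking PAFAH1B3 protein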
Target sequence (Q15102 whole entry, looked up): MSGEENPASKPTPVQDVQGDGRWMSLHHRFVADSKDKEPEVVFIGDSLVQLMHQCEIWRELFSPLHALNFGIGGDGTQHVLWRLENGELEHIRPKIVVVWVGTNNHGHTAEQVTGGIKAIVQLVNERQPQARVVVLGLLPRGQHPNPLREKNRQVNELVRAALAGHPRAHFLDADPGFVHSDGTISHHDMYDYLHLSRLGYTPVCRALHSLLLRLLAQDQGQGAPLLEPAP
PAFAH1B2 inh = blocks human PAF acetylhydrolase 1b catalytic subunit 2 | P68402 | recombinant PAFAH1B2, FP-rhodamine activity probe, fluorescence polarization | inhibition, % at 3.39 µM | 1.2% of 340,000 active;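 active = inhibition above the mean of all tested compounds plus 3 SD, cut at about 24% in these data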;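 note: 0% = enzyme with DMSO and 100% = wells lacking PAFAH1B2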
PAFAH2 FP inh = inhibitors of human PAFAH2; AID 492956; inhibition, % at 3.39 µM; 0.99% of 340,000 active; recombinant PAFAH2, FP-rhodamine activity probe, fluorescence polarization; Q99487;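 active = inhibition above the mean over all tested compounds plus 3 SD, cut at about 30% in these data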;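 note: inhibitors block probe labeling of enzyme so polarization drops; 0% = enzyme with DMSO and 100% = wells lacking PAFAH2 protein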
The depositor's hits bear a star; · = no result given. Shown are actives, neighbours in structure and some others; about 2.8% of the full set was active somewhere.

SMILES	Fam108B inh	pPAFAH inh	PME-1 inh	PAFAH1B3 inh	PAFAH1B2 inh	PAFAH2 FP inh
CCCCC(=O)NC(c1ccco1)c1cc(Cl)c2cccnc2c1O (centres undefined)	3	29*	-5	8	4	7
O=C(CSc1n[nH]c(-c2ccc(S(=O)(=O)NC3CCCCC3)cc2)n1)N1CCCC1	3	28*	1	10	13	3
CCN(Cc1ccccc1)C(=O)COC(=O)c1cc(S(=O)(=O)Nc2ccccc2OC)ccc1O	·	6	·	7	32*	21
O=c1cc(-c2ccc(Cl)c(Cl)c2)[nH][nH]1	4	26*	2	-1	6	-4
CCCCCCSc1nc(O)c(C2OC(=O)c3c2ccc(OC)c3OC)c(=O)n1CC (centres undefined)	-2	31*	5	3	24	15
CC(=O)OCC(=O)C1(O)CCC2C3CCC4=CC(=O)CCC4(C)C3(Cl)C(O)CC21C (centres undefined)	·	·	·	9	5	4
CCOC(=O)CNC(=O)Cc1ccc(Cl)cc1	-1	7	4	2	9	-1
COc1ccc2sc(-c3ccc(N(C)C)cc3)c(C#CCCO)c2c1	·	26*	5	13	5	5
Cc1ccc(S(N)(=O)=O)cc1NC(=O)C(c1ccccc1)c1ccccc1	1	-4	-1	17	3	3
CCCNC(=O)c1ccc(-c2nn(C)c(=O)c3ccccc23)cc1	10	32*	-8	3	2	2
COc1ccc(C(=O)CSc2ccc(-c3ccco3)nn2)cc1	0	4	-3	9	5	4
CC1CCN(S(=O)(=O)c2cccc(C(=O)NCc3ccco3)c2)CC1	-2	3	4	3	25*	6
O=C(c1ccc(=O)[nH]n1)N1CCN(S(=O)(=O)c2cccc(F)c2)CC1	·	·	·	34*	22	34*
CC1CN(c2ccc(Cl)cc2)c2nc3c(c(=O)[nH]c(=O)n3C)n2C1 (centres undefined)	·	·	·	8	-2	1
COc1cccc(NC(=S)NNC(=O)Cn2nc(C(F)(F)F)cc2C)c1	2	3	4	4	7	-9
Cc1csc(=Nc2cccnc2)n1Cc1ccco1	-3	-9	-8	16	0	-5
O=C(CN1CCN(S(=O)(=O)c2ccc(Cl)cc2)CC1)c1ccc(O)c(O)c1	5	16	5	6	33*	4
O=C(C1CCN(S(=O)(=O)c2cccc3cccnc23)CC1)N1CCn2c1nc1ccccc12	1	7	28*	9	2	2
Cc1cccc(NC(=O)C2CCCN(S(=O)(=O)c3cccs3)C2)c1C (centres undefined)	-1	4	-1	1	-1	-6
COc1ccc(NS(=O)(=O)c2ccc(N3CCCC3)c(NC(=S)Nc3ccc(SC(F)F)cc3)c2)cc1	3	34*	10	-2	1	4
CN(C)CCCNc1ccc(S(N)(=O)=O)cc1[N+](=O)[O-]	0	1	2	-3	-3	-5
S=C(NCCc1ccc(Cl)cc1)NC1CCCCC1	-3	-9	2	4	34*	2
O=S(=O)(Nc1ccccc1Cl)c1ccc(NS(=O)(=O)c2cccs2)cc1	8	26*	0	11	13	15
O=C(NNc1c2ccccc2nc2ccccc12)c1ccc(O)cc1	8	16	49*	5	6	9
COc1ccccc1NC(=O)c1ccc(S(=O)(=O)NCc2ccco2)cc1	2	1	12	4	-1	1
SMILES	Fam108B inh	pPAFAH inh	PME-1 inh	PAFAH1B3 inh	PAFAH1B2 inh	PAFAH2 FP inh
CC1CCCC(NC(=O)COC(=O)c2ccc([N+](=O)[O-])s2)C1C (centres undefined)	·	16	·	53*	15	66*
Cc1ccc(N2C(=O)C3CCCN3C2=S)cc1C (centres undefined)	-1	5	-2	10	5	4
CC(=O)NCC(=O)N1CCCC(C(=O)c2ccc(Oc3ccccc3)cc2)C1 (centres undefined)	1	8	-1	12	6	4
CCCCn1c(N)c(N(CC)C(=O)c2ccc([N+](=O)[O-])c(C)c2)c(=O)[nH]c1=O	-2	-2	-4	-2	0	-6
O=C(NCc1n[nH]c(=S)n1-c1ccc(Br)cc1)c1ccc(S(=O)(=O)N2CCCC2)cc1	2	-3	5	-1	12	1
CC1CCCN(S(=O)(=O)c2ccc(C(=O)Nc3ccccc3-c3nc4ccccc4[nH]3)cc2)C1 (centres undefined)	-33	3	-10	-4	-8	-20
O=C(Nc1c2c(nn1-c1ccc(F)cc1)CS(=O)C2)c1ccc(S(=O)(=O)N2CCOCC2)cc1 (centres undefined)	-5	-4	-5	5	26*	3
Brc1ccc(CSc2nnc(-c3ccco3)o2)cc1	2	4	0	1	27*	-5
Cc1ccc(S(=O)(=O)N2[C@@H](c3ccc(Cl)cc3)C(C(=O)O)=CC[C@H]2c2ccc(Cl)c(Cl)c2)cc1	-14	10	-11	-2	90*	7
O=C(CSc1n[nH]c(=O)n1C1CC1)Nc1cc(Cl)ccc1Oc1ccccc1	-2	13	-4	1	-2	9
O=C(NCCCCNCCCNC(=O)c1ccccc1)c1ccccc1	·	6	·	4	-2	-4
O=C(NNc1c2ccccc2nc2ccccc12)c1ccccc1O	14	32*	54*	14	14	22
O=C(CSCc1ccc(Cl)cc1)NN=C1CCCCCC1	2	2	2	2	13	5
COc1ccccc1/C=C/C(=O)OCC(=O)NC1CCS(=O)(=O)C1 (centres undefined)	·	-1	·	11	3	14
COc1cc(C(Nc2ccc(S(=O)(=O)N3CCC(C)CC3)cc2)C(=O)NCC2CCCO2)cc(OC)c1OC (centres undefined)	6	6	-5	2	25*	-2
Cc1ccc(C2=Nn3c(COc4ccc(Cl)cc4)nnc3SC2CC(=O)O)cc1 (centres undefined)	2	5	2	10	16	-6
Cc1nnc(SCC(=O)N(Cc2ccccc2)C(C)(C)C)[nH]c1=O	0	0	2	7	25*	4
CCCCN(C(=O)CSc1nnnn1C)C1CCS(=O)(=O)C1 (centres undefined)	·	-1	-1	-1	1	1
O=C(COC(=O)Cc1ccc(Cl)cc1)Nc1ccc(OC(F)F)cc1	2	29*	2	-5	-1	-2
O=C(O)C1Nc2c(C(F)(F)F)ccc(Cl)c2C2C=CCC12 (centres undefined)	-3	15	1	11	1	5
Cc1cc(C)n(-c2ccc(C(=O)OCc3nnc(-c4ccccc4)o3)cc2)n1	1	6	1	4	0	9
O=C(Cc1ccc(NC(=O)C2CCCN(C(=O)C3CCC3)C2)cc1)Nc1cccc(C(=O)N2CCCC2)c1 (centres undefined)	·	·	·	12	3	3

Assay outcomes as filed in PubChem BioAssay.
